Screens from PubChem.
Shown are actives, neighbours in structure and some others; about 2.4% of the full set was active somewhere.
Cruzain Triton: blocks cruzain activity in presence of Triton detergent; 0.43% of 200,000 active; P25779; purified cruzain, Z-FR-AMC fluorescence, 0.01% Triton; Potency, µM, for inactives: max response, negative = inhibition, hits mostly inhibitors;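 also: plate controls were neutral wells for no effect and buffer without enzyme for full effect; nearly all actives have a fitted effect of over 40% in size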
Target sequence (P25779 123-467 limits assumed): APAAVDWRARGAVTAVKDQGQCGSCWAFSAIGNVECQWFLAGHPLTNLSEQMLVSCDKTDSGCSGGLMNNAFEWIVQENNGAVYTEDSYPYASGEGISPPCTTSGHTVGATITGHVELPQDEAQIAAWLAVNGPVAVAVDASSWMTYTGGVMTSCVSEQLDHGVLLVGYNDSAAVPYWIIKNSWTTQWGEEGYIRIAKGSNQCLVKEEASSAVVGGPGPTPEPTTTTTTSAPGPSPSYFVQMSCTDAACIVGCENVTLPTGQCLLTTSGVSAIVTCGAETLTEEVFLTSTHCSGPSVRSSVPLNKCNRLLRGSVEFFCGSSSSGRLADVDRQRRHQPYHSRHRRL
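In this qHTS format, compounds are incubated with 1.5 nM cruzain for 15 min at room temperature before 2 uM Z-FR-AMC is added. Release of AMC is followed at 360/450 nm, and progress is taken as the 60 s fluorescence difference.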
Cruzain inh noDet: inhibitors of Trypanosoma cruzi cruzain without detergent; purified cruzain, Z-FR-AMC fluorescence, no detergent; Potency, µM, for inactives: max response, negative = inhibition, most hits filed as inhibitors; 2.3% of 200,000 active; AID 1476;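 also: plate controls were enzyme without inhibitor for no effect and buffer without enzyme for full effect; nearly all actives have a fitted effect of over 40% in size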
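Detergent-free condition (0.00005% Triton X-100) in acetate buffer pH 5.5 with DTT. 1.5 nM enzyme and compound were pre-mixed 15 min, then 2 uM Z-FR-AMC substrate added; reaction progress from fluorescence change between first and third reads (60 s).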
The depositor's hits bear a star; ? = inconclusive. Calls follow the shape of the dose curve; as a rule, active = well fitted curve in the direction sought with a large enough effect; inconclusive = small, poorly fitted or top-dose-only effect, or another doubt; inactive = no such curve, though single readings can be large; an effect the other way counts as inactive or inconclusive. Potency is read from the fitted curve at half-maximal effect.

SMILES	Cruzain Triton	Cruzain inh noDet
CCn1cc(C(=O)NCc2ccccc2Cl)c(=O)c2cc(S(=O)(=O)N3CCCCC3)ccc21	-0.8%	-5.4%
COc1ccc(CN2CCN(CC(O)Cn3c4ccccc4c4ccccc43)CC2)cc1 (stereo not given)	-0.4%	9.9%
COc1ccc(-c2csc(NC(=O)c3nc(-c4ccccc4)oc3C)n2)cc1	4.7%	7.94µM*
COc1ccc(N2CCN(C(=O)CSc3nnc4c5cc(C)ccc5n(C)c4n3)CC2)cc1	-1.7%	?
CC1(C)Cc2c(ccc3ccccc23)C(c2cc3ccccc3oc2=O)=N1	-2.8%	0.8%
Cc1ccc(-c2onc(C)c2C)cc1S(=O)(=O)N1c2ccccc2CC1C (stereo not given)	-4.9%	-11.7%
Cc1ccc(OCC(=O)Nc2ccc(O)c(-c3nc4ccccc4o3)c2)cc1	-2.4%	3.98µM*
COc1ccc(-c2nc(=S)c3c([nH]2)Oc2ccc(C)cc2C3)cc1O	0.3%	10µM*
Cc1ccc(C(=O)c2sc3nsc(C)c3c2N)cc1	-4.0%	-5.0%
O=C(CNc1ccccc1)N/N=C/c1cn(-c2ccccc2)nc1-c1ccccc1	-5.9%	25.1µM*
CCC(=O)Nc1ccc(Nc2ccccc2)cc1	0.1%	-9.8%
C/C(=N/Nc1nc(-c2ccc(Cl)cc2)cs1)c1cccs1	?	3.98µM*
CC(=O)N(Cc1cccnc1)c1nc2c(C)cccc2s1	-2.5%	12.7%
COCCNC(=O)c1ccc2nc(Cc3ccccc3)oc2c1	-0.7%	-9.8%
O=C1N=C(N2CCN(c3ccccc3)CC2)S/C1=C/c1cccs1	-15.9%	-22.8%
O=C(N/N=C/c1cn(-c2ccccc2)nc1-c1cccs1)c1ccccc1F	-7.5%	31.6µM*
CC(C)c1ccc(C2N3CC4([N+](=O)[O-])CN2CC([N+](=O)[O-])(C3)C4(C)C)cc1 (stereo not given)	2.4%	10µM*
COc1cccc(-c2cc(C(=O)NCCCn3ccnc3)c3ccccc3n2)c1	-5.1%	-2.0%
O=C(COc1ccc(/C=N/NC(=O)c2ccccc2)cc1)Nc1ccc([N+](=O)[O-])cc1	2.3%	12.6µM*
Cc1cc(C(=O)CN2CCC(C)CC2)c(C)n1-c1ccc(F)cc1	0.5%	-1.9%
Cc1ccc(OCc2nnc(NC(=O)Cc3cccs3)s2)cc1	3.9%	?
CC(=O)NCCNc1nc(-c2ccc3c(c2)OCO3)nc2ccccc12	-1.1%	-9.5%
O=C1CSC(c2cn(-c3ccccc3)nc2-c2cc3ccccc3oc2=O)N1Cc1ccccc1 (stereo not given)	28.2µM*	?
Nc1nnnn1/N=C/c1ccccc1OCc1ccc(Cl)cc1Cl	14.1µM*	15.8µM*
COCc1c(Br)c(C)nc(OCC(=O)N/N=C/c2cc(C)n(-c3ccc([N+](=O)[O-])cc3)c2C)c1C#N	-3.3%	31.6µM*
SMILES	Cruzain Triton	Cruzain inh noDet
CCn1c(C(=O)NCc2ccccc2Br)cc2oc3ccccc3c21	-6.6%	?
CN(Cc1ccccc1)S(=O)(=O)c1ccc(OCC(=O)Nc2cccc([N+](=O)[O-])c2)cc1	-3.1%	-20.6%
COCCOC(=O)C1=C(C)NC(C)=C(C(=O)OC(C)C)[C@@H]1c1cccc([N+](=O)[O-])c1	-5.2%	?
O=C(CSC(=S)N1CCCCC1)Nc1nc(-c2ccccc2)c(-c2ccccc2)o1	0.6%	?
O=C(NCc1ccccc1)C(c1ccc(F)cc1)N(Cc1ccc2c(c1)OCO2)C(=O)Cn1nnc(-c2cccs2)n1 (stereo not given)	-1.5%	12.6µM*
NS(=O)(=O)c1ccc(NC(=S)NC(=O)c2ccc(-c3ccccc3)cc2)cc1	4.0%	-10.6%
CCCOc1ccc(C(=O)Nc2nc(C)c(Cc3ccc4c(c3)OCO4)s2)cc1	-1.4%	-26.9%
CCC(NC(=O)c1ccccc1NC(=O)c1ccco1)C(=O)O (stereo not given)	0.9%	-5.6%
CCCOc1ccc(/C=C/C(=O)Nc2ccc([N+](=O)[O-])cc2C)cc1	2.5%	25.1µM*
CCOC(=O)c1c(NC(=O)CN2C(=O)NC3(CCCCCC3)C2=O)sc(C)c1-c1ccc(C)cc1	-4.4%	?
COc1ccc(C2C(C(=O)N3CCOCC3)c3ccccc3C(=O)N2c2ccc(OC)cc2)cc1 (stereo not given)	3.5%	6.0%
CC1=CC2=NC(=O)/C(=C\c3cc(C)n(-c4ccc(F)cc4)c3C)C(=N)N2O1	-6.2%	1.5%
O=C(NN1C(=O)C2C3CCC(O3)C2C1=O)c1ccc(Cl)cc1 (stereo not given)	-0.6%	1.2%
Cc1ccccc1Nc1sc(C(=O)c2ccccc2)c(N)c1C(=O)NCc1ccc(Cl)cc1	-2.4%	5.01µM*
O=C(c1cnn2c(C(F)F)cc(C3CC3)nc12)N1CCOCC1	4.3%	-1.4%
CCCCN(CC)C(=O)Cc1ccc(Br)cc1	2.5%	5.2%
CCc1nnc(NC(=O)c2ccc(-c3cccc(C(F)(F)F)c3)o2)s1	-3.0%	12.6µM*
NC(=O)CN1CCN(c2nc(-c3ccc(F)cc3)cs2)CC1	-1.8%	0.4%
CCCN(CCC)CCNC(=O)C1CCN(Cc2nc(-c3ccc(Cl)cc3)oc2C)CC1	-4.2%	-6.4%
O=C1NCCN1Cc1cccc(Cl)c1	-0.1%	12.6µM*
COc1cccc2cc(C(=O)N3CCc4ccccc43)c(=O)oc12	3.6%	4.0%
COC(=O)N/N=C/c1ccc(-c2cccc(Cl)c2)o1	-10.9%	1.8%
CCOC(=O)C1CCN(c2nc(-c3ccccc3)nc3c2oc2ccccc23)CC1	-10.1%	20µM*
CCOc1c(C(N)=O)c(-c2ccccc2)c2c(=O)[nH]c3ccccc3n12	5.6%	-3.1%
OC[C@@H]1[C@@H](c2ccc(Cl)cc2)C(c2cccc(Cl)c2)=NN1c1ccccc1	2.0%	25.1µM*
SMILES	Cruzain Triton	Cruzain inh noDet
O=C(Nc1cccc(-c2nnc(-c3ccccc3)o2)c1)c1ccco1	-1.1%	-2.3%
COc1ccc2o/c(=N/NC(=S)Nc3ccccc3)c(C(N)=O)cc2c1	-11.8%	6.31µM*
COc1cc2nc(Nc3cccc(F)c3)nc(N)c2cc1OC	-28.4%	-4.1%
CCCn1c(N2CCN(S(=O)(=O)Cc3ccccc3)CC2)nc2ccccc21	0.1%	3.3%
CCCCCn1c(CCNC(=O)c2cccc(C)c2)nc2ccccc21	12.6µM*	5.9%
Cc1cc(/C=C2\C(=N)N3C(SCc4ccccc4)=NSC3=NC2=O)c(C)n1Cc1ccccc1	-3.6%	3.16µM*
CCCN(CCC)c1nc(-c2ccccc2F)nc2ccccc12	7.3%	0.5%
Cc1cc(C)c2c(c1)cc(C)c1nnc(SCC(=O)Nc3ccc(S(=O)(=O)N4CCCCC4)cc3)n12	-2.3%	?
CCOC(=O)c1nnn(-c2nonc2N)c1CN1CCCCCC1	4.5%	1.6%
O=C(Cc1ccccc1)Nc1cccc(N2CCCC2)c1	-29.4%	25.1µM*
CCCN(CCC)CCNC(=O)CN1C(=O)COc2ccc(S(=O)(=O)N3CCOCC3)cc21	2.0%	-4.5%
CCCCCn1c(CCNC(=O)CCC)nc2ccccc21	-21.0%	-5.5%
CCOC(=O)C1(S(=O)(=O)c2ccc(Cl)cc2)CCN(Cc2ccc(Cl)cc2)CC1	-4.9%	3.2%
COc1ccc(NC(=S)c2ccc(N(C)C)cc2)cc1	-4.2%	7.8%
